In assay [1] the target is ATP-dependent 6-phosphofructokinase (Trypanosoma brucei brucei) (UniProt O15648). The assay is described as follows: qHTS Assay to Find Inhibitors of T. brucei phosphofructokinase: hit validation (AID 492961). Also: % is scaled to controls: 0 for no effect and ±100 for the full control effect. In outline: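 Luminescence from ADP-Glo reports ADP generated as T. brucei PFK (1.25 nM) phosphorylates 0.5 mM fructose-6-phosphate using 0.1 mM ATP. Reactions ran 45 min at room temperature, pH 8.0.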
Chain of ATP-dependent 6-phosphofructokinase (Trypanosoma brucei brucei) (O15648 whole entry, looked up): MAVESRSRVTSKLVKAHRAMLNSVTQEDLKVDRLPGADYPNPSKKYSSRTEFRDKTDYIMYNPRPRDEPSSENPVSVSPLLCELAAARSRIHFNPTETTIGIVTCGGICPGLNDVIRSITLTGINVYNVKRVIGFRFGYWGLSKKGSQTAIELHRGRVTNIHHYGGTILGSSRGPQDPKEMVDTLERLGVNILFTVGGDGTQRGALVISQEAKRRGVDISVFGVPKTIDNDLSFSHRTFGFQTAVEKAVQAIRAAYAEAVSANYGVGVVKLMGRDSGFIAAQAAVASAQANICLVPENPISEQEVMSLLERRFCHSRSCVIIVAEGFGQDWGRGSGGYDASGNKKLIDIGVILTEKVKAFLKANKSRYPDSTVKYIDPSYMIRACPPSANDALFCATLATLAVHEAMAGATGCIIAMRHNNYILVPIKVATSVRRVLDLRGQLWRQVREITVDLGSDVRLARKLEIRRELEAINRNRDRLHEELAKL
In general terms: Quantitative high-throughput screening tests each substance at several concentrations.

Assay [2] is described as follows: qHTS profiling for inhibitors of Plasmodium falciparum proliferation (AID 504749). Also: potency is read from the fitted curve at half-maximal effect.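 As to activity, negative = inhibition: 0% = DMSO vehicle and full inhibition = artemisinin control.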 As to all read-outs here: nearly all actives have a fitted effect of over 60% in size. The settings on record: P. falciparum in erythrocytes, SYBR Green DNA, 72 h; for activity, negative = inhibition: at 28.7 µM (top of the series). In outline:
(§1)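 Each compound contacts P. falciparum-infected red blood cells for 72 h at 37 C; lysis buffer (Tris, EDTA, saponin, Triton X, SYBR Green I) is added and fluorescence measured next morning; values normalized to controls.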

The subject of assay [3] is 7G8. The assay is described as above. The following applies: P. falciparum in erythrocytes, SYBR Green DNA, 72 h; series mostly up to 28.7 µM. The method in brief: as §1
Assay [4] has as its system CP215. The assay is described as above. The settings on record: P. falciparum in erythrocytes, SYBR Green DNA, 72 h; series mostly up to 28.7 µM. The method in brief:
as §1

Assay [5] concerns CP305. The description is as above. The settings on record: P. falciparum in erythrocytes, SYBR Green DNA, 72 h; series mostly up to 28.7 µM. In outline:
as §1

The subject of assay [6] is Dd2. Described as above. The following applies: P. falciparum in erythrocytes, SYBR Green DNA, 72 h; series mostly up to 28.7 µM. In outline: as §1
Assay [7] concerns PC15. The assay is described as above. The following applies: P. falciparum in erythrocytes, SYBR Green DNA, 72 h; series mostly up to 28.7 µM. The method in brief: as §1
The nature of assay [8]: AP1 Signaling Pathway (AID 357; active = well fitted curve in either direction with a large enough effect, not every such curve was filed as active;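 also: ME-180 reporter cells stimulated with EGF at its EC50 level; % is scaled to controls: 0 for no effect and ±100 for the full control effect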). The settings on record: ME-180 (cervical carcinoma) AP-1-bla reporter, EGF-induced, beta-lactamase ratio, 5 h. In outline:
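Beta-lactamase reporter under AP-1 response element, ME-180 background. Stimulus: EC50 EGF. Compound exposure 5 h, 37 °C. Detection: CCF4, 2.5 h RT, 460/530 nm. Values: AC50 from titration.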

In assay [9] the target is Voltage-gated inwardly rectifying potassium channel KCNH2 (Homo sapiens) (UniProt Q12809). The assay is described as follows: qHTS Assay for Small Molecule Inhibitors of the Human hERG Channel Activity (AID 588834).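 Also: lower thallium flux fluorescence means stronger hERG block; nearly all actives have a fitted effect of over 50% in size.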 Also: potency is read from the fitted curve at half-maximal effect. As to activity change, negative = inhibition: top concentration of the series differs between compounds; % is scaled to controls: 0 for no effect and ±100 for the full control effect. The method in brief:
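Step 1: BacMam hERG transduction of U2OS, 4 hrs RT. Step 2: overnight 37 °C, plate 2000 cells/well, 4 hr. Step 3: FluxOR load, compound 10 min, stimulate, read fluorescence.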

Assay [10] has as its target Endonuclease 4 (Escherichia coli (strain K12)) (UniProt P0A6C1). The assay is described as follows: Counterscreen for APE1 Inhibitors: qHTS Validation Assay for Inhibitors of Endonuclease IV (AID 1708). Also: % is scaled to controls: 0 for no effect and ±100 for the full control effect. In outline:
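Conditions: 2 nM enzyme, 50 nM TAMRA/BHQ-2 substrate, pH 7.5 Tris buffer with 2 mM MgCl2, RT. Compound preincubation 15 min; readout three fluorescence reads 60 s apart, third-minus-first.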
(In general: The purpose of a counterscreen is to sort out artefacts and off-target activity.)

A short description of assay [11]: qHTS for differential inhibitors of proliferation of Plasmodium falciparum line 3D7 (AID 1876). Also: potency is read from the fitted curve at half-maximal effect.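 As to activity, negative = inhibition: parasite growth measured after three days of culture; 0% = vehicle wells and -100% = reference inhibitor wells.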
Assay [12] in a line: qHTS for differential inhibitors of proliferation of Plasmodium falciparum line W2 (AID 1883).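 Also: potency is read from the fitted curve at half-maximal effect; parasites grown with compound for 72 h before lysis and staining.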 The settings on record: Potency: Plasmodium falciparum W2 proliferation inhibition.
Assay [13] is described as follows: qHTS Assay for Modulators of Human Peripheral Myelin Protein 22 (PMP22) Expression/Activity (AID 1967; active = well fitted curve in the direction sought with a large enough effect in the signal ratio; the % refers to the signal ratio;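 also: 0% = untreated cells and 100% end not stated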). In outline:
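Luminescence ratio of Pmp22 promoter-driven green luciferase to EF-alpha-driven red luciferase, in engineered mouse MSC80 Schwann cells, served as read-out. Compounds were incubated 24h; untreated cells defined 0% Activity; curves were classified by r2, magnitude and activity.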

Assay [14] has as its target RecQ-like DNA helicase BLM (Homo sapiens) (UniProt P54132). The assay is described as follows: qHTS Validation Assay for Inhibitors of Bloom's syndrome helicase (BLM) (AID 2364).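 Also: plate controls were DMSO vehicle for no effect and enzyme-free control for full effect.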 In outline: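 50 nM BLM preincubated 15 min at room temperature with compound in pH 8.0 Tris buffer containing 2.5 ug/ml poly(dI-dC); started with 200 nM TAMRA/BHQ-2 forked duplex and 2 mM ATP (final). Unwinding read as TAMRA fluorescence increase, two reads 2 h apart.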

Assay [15] in a line: Validation screen for small molecules that induce DNA re-replication in MCF 10A normal breast cells (AID 463097). Also: 0% is about no effect; nearly all actives have a fitted effect of over 60% in size. In outline:
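Image-based qHTS: normal breast cells are incubated with compound for 48 hr, stained with Hoechst, and scanned for total nuclear fluorescence. Compounds raising the fraction of nuclei with elevated DNA content count as re-replication inducers.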

Assay [16] can be described thus: qHTS for differential inhibitors of proliferation of Plasmodium falciparum line Dd2 (AID 1882). Also: nearly all actives have a fitted effect of over 65% in size. Also: potency is read from the fitted curve at half-maximal effect.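 As to activity change, negative = inhibition: plate controls were DMSO vehicle for no effect and 0.29 µM artemisinin for full effect.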 The following applies: Potency: Plasmodium falciparum Dd2 proliferation inhibition. The method in brief:
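SYBR Green DNA fluorescence (ex 485, em 535 nm) after overnight lysis quantifies parasite growth; compound exposure lasted 72 h at 37 C on infected red cells at 2.5% hematocrit, 0.3% parasitemia (final). Artemisinin 0.29 uM and vehicle wells define normalization.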

A short description of assay [17]: qHTS for differential inhibitors of proliferation of Plasmodium falciparum line 7G8 (AID 1815).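 Also: parasite growth measured after three days of incubation.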 Also: potency is read from the fitted curve at half-maximal effect.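 As to activity change, negative = inhibition: plate controls were vehicle wells for no effect and reference inhibitor wells for full effect.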
The nature of assay [18]: qHTS for differential inhibitors of proliferation of Plasmodium falciparum line GB4 (AID 1816).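 Also: parasite growth measured after 72 h incubation.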 Also: potency is read from the fitted curve at half-maximal effect.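 As to activity change, negative = inhibition: 0% = vehicle DMSO and -100% = reference inhibitor.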 The following applies: Potency: Plasmodium falciparum GB4 proliferation inhibition.
Assay [19] is described as follows: qHTS for differential inhibitors of proliferation of Plasmodium falciparum line D10 (AID 1877).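 Also: parasites grown with compound for 72 h before DNA staining.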 Also: potency is read from the fitted curve at half-maximal effect.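 As to activity change, negative = inhibition: plate controls were vehicle wells for no effect and reference inhibitor wells for full effect.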
Assay [20] in a line: qHTS for differential inhibitors of proliferation of Plasmodium falciparum line HB3 (AID 1886).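 Also: parasites grown with compound for 72 h before SYBR Green readout.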 Also: potency is read from the fitted curve at half-maximal effect.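 As to activity change, negative = inhibition: plate controls were vehicle for no effect and reference inhibitor for full effect.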 The following applies: Potency: Plasmodium falciparum HB3 proliferation inhibition.
Where [21] appears, read: at 7.69 µM (top of the series) unless noted.

“And” between values parts separate entries of the source, which are not always exact repeats. Identical values can stand only once. Results filed as inconclusive are left out. Unmarked numbers belong to inactive results. The source made the active and inactive calls. Unless noted, calls follow the shape of the dose curve; as a rule, active = well fitted curve in the direction sought with a large enough effect; inconclusive = small, poorly fitted or top-dose-only effect, or another doubt; inactive = no such curve, though single readings can be large; an effect the other way counts as inactive or inconclusive.

Chain of RecQ-like DNA helicase BLM (Homo sapiens) (P54132 whole entry, looked up): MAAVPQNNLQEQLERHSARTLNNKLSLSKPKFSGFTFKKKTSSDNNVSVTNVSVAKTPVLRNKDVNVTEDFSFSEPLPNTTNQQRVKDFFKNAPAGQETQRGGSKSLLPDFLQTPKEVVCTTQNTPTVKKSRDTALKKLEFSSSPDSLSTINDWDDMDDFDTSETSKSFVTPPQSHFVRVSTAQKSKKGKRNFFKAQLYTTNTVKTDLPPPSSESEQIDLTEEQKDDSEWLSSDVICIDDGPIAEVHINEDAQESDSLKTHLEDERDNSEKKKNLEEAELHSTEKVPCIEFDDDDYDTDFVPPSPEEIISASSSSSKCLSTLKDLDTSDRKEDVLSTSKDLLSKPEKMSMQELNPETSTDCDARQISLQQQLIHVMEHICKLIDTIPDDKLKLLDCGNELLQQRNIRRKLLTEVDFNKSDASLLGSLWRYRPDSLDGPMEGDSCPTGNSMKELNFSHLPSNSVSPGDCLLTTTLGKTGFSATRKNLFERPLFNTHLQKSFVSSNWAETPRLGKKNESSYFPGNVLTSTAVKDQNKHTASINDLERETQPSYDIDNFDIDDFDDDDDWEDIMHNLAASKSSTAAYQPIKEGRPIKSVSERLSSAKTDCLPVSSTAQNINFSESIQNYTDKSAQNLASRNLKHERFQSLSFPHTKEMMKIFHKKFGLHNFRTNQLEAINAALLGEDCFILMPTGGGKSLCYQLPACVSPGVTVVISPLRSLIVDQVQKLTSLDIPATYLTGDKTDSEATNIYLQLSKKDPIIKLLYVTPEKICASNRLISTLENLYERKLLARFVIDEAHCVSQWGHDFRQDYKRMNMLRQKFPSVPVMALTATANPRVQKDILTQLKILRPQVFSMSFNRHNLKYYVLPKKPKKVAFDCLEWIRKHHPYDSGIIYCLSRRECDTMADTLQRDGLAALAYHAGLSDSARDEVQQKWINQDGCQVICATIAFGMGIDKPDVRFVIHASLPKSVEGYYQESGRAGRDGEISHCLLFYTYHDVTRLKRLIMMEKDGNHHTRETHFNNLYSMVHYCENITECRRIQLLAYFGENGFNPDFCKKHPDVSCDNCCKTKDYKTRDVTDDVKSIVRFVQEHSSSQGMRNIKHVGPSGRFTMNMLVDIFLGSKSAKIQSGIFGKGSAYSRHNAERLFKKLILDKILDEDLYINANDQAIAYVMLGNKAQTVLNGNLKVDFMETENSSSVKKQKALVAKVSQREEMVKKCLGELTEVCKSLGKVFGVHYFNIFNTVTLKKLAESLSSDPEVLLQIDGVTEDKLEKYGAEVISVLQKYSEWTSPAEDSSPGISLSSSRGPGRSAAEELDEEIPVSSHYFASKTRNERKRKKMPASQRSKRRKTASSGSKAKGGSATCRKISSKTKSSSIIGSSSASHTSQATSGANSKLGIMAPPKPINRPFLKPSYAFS
Chain of Voltage-gated inwardly rectifying potassium channel KCNH2 (Homo sapiens) (Q12809 whole entry, looked up): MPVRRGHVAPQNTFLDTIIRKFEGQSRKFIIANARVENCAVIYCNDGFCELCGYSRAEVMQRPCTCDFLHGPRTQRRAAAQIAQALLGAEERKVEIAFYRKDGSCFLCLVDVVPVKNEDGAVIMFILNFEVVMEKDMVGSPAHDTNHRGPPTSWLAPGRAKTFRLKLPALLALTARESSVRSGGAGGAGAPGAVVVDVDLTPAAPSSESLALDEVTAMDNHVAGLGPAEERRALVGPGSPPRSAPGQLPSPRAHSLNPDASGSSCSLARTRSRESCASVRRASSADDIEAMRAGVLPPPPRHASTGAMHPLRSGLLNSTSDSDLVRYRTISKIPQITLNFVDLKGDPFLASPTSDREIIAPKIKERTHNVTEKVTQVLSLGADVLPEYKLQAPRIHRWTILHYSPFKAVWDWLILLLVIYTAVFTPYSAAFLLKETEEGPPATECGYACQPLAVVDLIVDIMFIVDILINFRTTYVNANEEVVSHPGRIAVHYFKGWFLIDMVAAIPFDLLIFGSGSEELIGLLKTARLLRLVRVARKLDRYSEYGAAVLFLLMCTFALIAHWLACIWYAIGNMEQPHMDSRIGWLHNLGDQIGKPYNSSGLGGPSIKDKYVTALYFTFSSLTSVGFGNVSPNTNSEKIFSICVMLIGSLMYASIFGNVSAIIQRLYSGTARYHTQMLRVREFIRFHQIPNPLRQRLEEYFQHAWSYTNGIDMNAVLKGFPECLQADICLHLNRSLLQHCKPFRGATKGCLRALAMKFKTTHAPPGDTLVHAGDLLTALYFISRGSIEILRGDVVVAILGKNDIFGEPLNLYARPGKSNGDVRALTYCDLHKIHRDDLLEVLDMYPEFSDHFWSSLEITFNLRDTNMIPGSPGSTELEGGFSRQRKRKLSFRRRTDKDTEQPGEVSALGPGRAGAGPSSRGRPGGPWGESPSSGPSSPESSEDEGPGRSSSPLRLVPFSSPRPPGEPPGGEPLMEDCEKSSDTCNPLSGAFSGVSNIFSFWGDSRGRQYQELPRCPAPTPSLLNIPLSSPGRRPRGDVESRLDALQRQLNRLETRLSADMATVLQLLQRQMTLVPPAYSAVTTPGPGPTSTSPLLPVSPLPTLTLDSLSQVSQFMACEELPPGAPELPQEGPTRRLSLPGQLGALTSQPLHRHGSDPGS

On to `CO[C@H]1/C=C/O[C@@]2(C)Oc3c(C)c(O)c4c(O)c(c(/C=N\N5CCN(C6CCCC6)CC5)c(O)c4c3C2=O)NC(=O)/C(C)=C\C=C\[C@H](C)[C@H](O)[C@@H](C)[C@@H](O)[C@@H](C)[C@H](OC(C)=O)[C@@H]1C`, for which, in [1], the compound was classed as inactive. The Potency in assay [2] (parasite line A) was 1.58 µM (active); in [2] (parasite line B), 0.631 µM (active); in assay [3], 0.141 µM (active); in assay [4], 4.26 µM (active); in assay [5] it was 4.78 µM (active); in assay [6] it was 0.447 µM (active). Moreover, the Potency in assay [7] is 0.794 µM (active).
On to `CC(C)n1c(/C=C/[C@H](O)C[C@H](O)CC(=O)O)c(-c2ccc(F)cc2)c2ccccc21`, for which, in [1], the outcome was inactive.
Turning to `NCCC(=O)NCCc1cnc[nH]1`, the activity change, negative = inhibition in assay [8] (at 17.2 µM (top of the series)) was -8.55%; in assay [8] (at 38 µM (top of the series)), 7.43%.
Take `CN1C(=O)CCC1c1cccnc1` (centres undefined): the call in assay [1] was inactive. Also, the Potency entry in assay [3], in assay [4], in assay [5], in assay [6] and in [7] was “inactive” in each case.
Regarding `CN=C(N)NCCCC(N)C(=O)O` (centres undefined), in [1], the outcome was inactive. In addition, the Potency entry in assay [3], in assay [4], in assay [5], in assay [6] and in assay [7] was “inactive” each time.
In the case of `CC(C)C[C@H]1C(=O)N2CCCC2[C@]2(O)O[C@](NC(=O)[C@@H]3C=C4c5cccc6[nH]c(Br)c(c56)C[C@H]4N(C)C3)(C(C)C)C(=O)N12` (some centres undefined), the result in [1] was inactive. Further, the Potency result in [9] is “inactive”. Also, the Potency in [2] (parasite line A) was 11.2 µM (active); in assay [2] (parasite line B), 5.62 µM (active); in [3] it was 0.708 µM (active); in assay [4], 8.49 µM (active); in assay [5], 10.7 µM (active); in [6], 2.51 µM (active). Besides, the Potency in assay [7] was 7.94 µM (active).
In the case of `COc1cc2c(cc1OC)C(c1ccccc1)CN(C)CC2` (centres undefined), the result in [10], in assay [13], in [15] and in [1] was inactive. Further, the Potency in assay [11] is 14.1 µM (active); in [12] it was 7.94 µM (active). Also, the Potency result in [14], in assay [4], in [5] and in [7] was “inactive” throughout. The activity, negative = inhibition was -10.7% in assay [2] (parasite line A) and -13.2% in assay [2] (parasite line B).
Take `C[C@]12C=CC(=O)C=C1CCC1C2=CC[C@]2(C)[C@@H](C(=O)CN3CCN(c4cc(N5CCCC5)nc(N5CCCC5)n4)CC3)CC[C@@H]12` (some centres undefined): in assay [9], the Potency result was “inactive”.
Take `CC(=O)NCCc1ccc(O)c(O)c1`: the activity change, negative = inhibition in assay [8] (setting [21]) was -4.94% [at 38 µM]. The call in assay [10], in assay [13] and in assay [15] was inactive. The Potency entry in assay [16] and in [9] was “inactive” throughout.
On to `NCCCCNS(=O)(=O)c1cccc2c(Cl)cccc12`, for which, in assay [8] (setting [21]), the activity change, negative = inhibition is -2.83% [at 38 µM]. Further, the result in assay [10] was inactive. The Potency in assay [17] is 8.91 µM (active); in assay [18], 10 µM (active); in assay [11], 8.91 µM (active); in [19], 10 µM (active); in assay [12] it was 11.2 µM (active); in assay [20], 12.6 µM (active). The Potency in [9] is 4.47 µM (active). Further, in assay [14], the Potency result is “inactive”.
On to `CC(C)(C)[C@]1(O)CCN2CC3c4ccccc4CCc4cccc(c43)[C@@H]2C1` (some centres undefined), for which the Potency is 5.62 µM (active) and 5.01 µM (active) in [17]; 6.31 µM (active) and 5.01 µM (active) in assay [18]; 6.31 µM (active) and 3.55 µM (active) in assay [11]; 12.6 µM (active) and 11.2 µM (active) in assay [19]; 7.08 µM (active) and 14.1 µM (active) in assay [16]; 2.82 µM (active) and 2.24 µM (active) in [12]. The Potency in assay [20] was 12.6 µM (active) and 6.31 µM (active); in assay [9] it was 2 µM (active); in assay [3], 11.2 µM (active); in assay [6], 10 µM (active). For the same compound, the outcome in [1] was inactive. The Potency result in [4] and in [5] was “inactive” throughout.
As to `CSc1nc(N)c2ncn([C@@H]3O[C@H](COP(=O)(O)OP(=O)(O)OP(=O)(O)O)[C@H](O)[C@H]3O)c2n1`, the call in [10] and in assay [15] was inactive. Also, the Potency in [18], in assay [19] and in assay [12] was 12.6 µM (active) in each case. For the same compound, the Potency result in assay [16] and in assay [9] was “inactive” each time.
Regarding `CNCC[C@@H](Oc1ccc(C(F)(F)F)cc1)c1ccccc1`, the compound was classed as inactive in assay [10].
`OC[C@H]1O[C@@H](n2cnc3c(NC4CCCC4)ncnc32)[C@H](O)[C@H]1O`: the compound was called inactive in assay [10] and in [15]. The Potency entry in [18], in [11], in assay [19], in [16], in assay [20] and in assay [14] was “inactive” throughout. In assay [9], the Potency result is “inactive”.
Take `CCSC(N)=Nc1ccc(C(F)(F)F)cc1`: the activity change, negative = inhibition in [8] (setting [21]) was -5.3% [at 38 µM]. In addition, the call in assay [10], in assay [13] and in assay [15] was inactive. In addition, the Potency entry in [17], in [11], in assay [19], in assay [16], in assay [20] and in assay [9] was “inactive” in each case.
With `COC(=O)c1c(-c2cc(OC)c(OC)c(OC)c2)c2ccc(OCc3ccccn3)cc2c(=O)n1-c1ccc(N)cc1`, the activity change, negative = inhibition in assay [8] (setting [21]) was -16.9% [at 38 µM]. The Potency in assay [17] is 0.891 µM (active); in assay [18] it was 2.82 µM (active); in assay [11], 3.98 µM (active); in [19], 7.08 µM (active); in [16], 2 µM (active); in [12], 2.24 µM (active). Moreover, in assay [20], the Potency was 2.82 µM (active). In assay [15], the compound was called inactive.
Take `CCCC(=O)NCCc1c2n(c3ccc(OC)cc13)Cc1ccccc1-2`: in assay [8] (setting [21]), the activity change, negative = inhibition is -34.8% [at 38 µM]. Also, the compound was classed as inactive in assay [10], in [13] and in [15]. In addition, the Potency in [17] was 11.2 µM (active); in assay [12], 7.08 µM (active). The Potency result in assay [16], in assay [14] and in assay [9] was “inactive” in each case.

The record behind these values is PubChem BioAssay (NCATS).
